Assay outcomes deposited in PubChem by National Center for Advancing Translational Sciences (NCATS).
JMJD2A Tudor: JMJD2A Tudor domain (human) inhibition. O75164. AlphaScreen JMJD2A-Tudor / H3K4me3 peptide binding. Potency, µM (doses to about 114 µM), for inactives: top-dose activity change, negative = inhibition, hits mostly inhibitors. hit rate 4.4% among 390,000. AID 504339; note: potency is the fitted concentration of half-maximal effect; % is set by controls: 0 for no effect and ±100 for the full control effect; nearly all actives have a fitted effect of over 50% in size
BAZ2B inh: BAZ2B (human) inhibition | Q9UIF8 | AlphaScreen BAZ2B-H3K14Ac peptide displacement | Potency, µM (titrated, usually from 114 µM), for inactives: at the top dose activity change, negative = inhibition, hits mostly inhibitors | hit rate 4.4% among 360,000 | AID 504333; note: potency is the fitted concentration of half-maximal effect; % is set by controls: 0 for no effect and ±100 for the full control effect; nearly all actives have a fitted effect of over 60% in size
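Protein-peptide AlphaScreen: BAZ2B 50 nM, b-H3K14Ac 50 nM, 1x PBS pH 7.4 + 0.01% Tween-20. Preincubation 30 min RT; cpd 30 min RT (top 110 uM); beads 20 min RT, light-protected.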
L3MBTL1 inh: inhibitors of human L3MBTL1; Potency, µM (titrated, usually from 57.1 µM), for inactives: top-dose activity, negative = inhibition, actives largely listed as inhibitors; Q9Y468; AlphaScreen L3MBTL1–H3K9me1 peptide binding; hit rate 0.66% among 230,000; AID 485360; note: potency is the fitted concentration of half-maximal effect; % is set by controls: 0 for no effect and ±100 for the full control effect; nearly all actives have a fitted effect of over 60% in size
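L3MBTL1 (50 nM) pre-complexed 30 min with biotinylated H3(1-15)K9me1 peptide (75 nM), then compounds added for 30 min at room temperature; AlphaScreen streptavidin donor/nickel chelate acceptor beads (10 ug/mL final) read after 30 min dark incubation.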
G9a inh: G9a (human) methyltransferase inhibition | Q96KQ7 | G9a H3K9 monomethylation, AlphaScreen, 2 h | Potency, µM (top dose mostly 102 µM), without a hit: at the highest dose activity, negative = inhibition, hits mostly inhibitors | hit rate 8.8% among 350,000 | AID 504332; note: potency is the fitted concentration of half-maximal effect; % is set by controls: 0 for no effect and ±100 for the full control effect; nearly all actives have a fitted effect of over 75% in size
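Step 1: enzyme (final 20 nM) with compound, 15 min RT. Step 2: substrate peptide 500 nM and SAM 20 uM, 2 h RT. Step 3: anti-H3K9me1 antibody and AlphaScreen beads, 10 min, then plate read.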
PI5P4Ka inh: blocks human PI5P4K alpha kinase activity. P48426. PI5P4Kalpha enzyme, ADP-Glo luminescence, 60 min; hits give low values. max response, %. hit rate 1.2% among 330,000; active = max response of -50% or lower; inconclusive = between -30% and -50%; inactive = -30% or higher; note: value at the top dose of about 77 µM; % is set by controls: 0 for no effect and ±100 for the full control effect
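qHTS, 1536-well: enzyme/substrate mix, compound by pin tool, 5 microM ATP final; RT 60 min; ADP-Glo reagents 1 (45 min) then 2 (30 min); luminescence.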
HP1b chromo inh: inhibitors of HP1-beta chromodomain binding to methylated histone tails. Potency, µM (highest dose often 114 µM), for the others: top-dose activity change, negative = inhibition, most hits filed as inhibitors. hit rate 0.56% among 390,000. AlphaScreen HP1-beta / biotin-H3K9me3 peptide binding. AID 540317; note: potency is the fitted concentration of half-maximal effect; nearly all actives have a fitted effect of over 70% in size
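Compound inhibition of the preformed complex between 50 nM HP1-beta and 50 nM biotinylated H3K9me3 peptide was read by AlphaScreen. Buffer was PBS pH 7.4 with 0.01% Tween-20. Incubations ran 30 min at room temperature, with 10 ug/mL donor/acceptor beads.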
Active calls of the source: *; ? = inconclusive; nt = no result given; ! = not active in a repeat; [ ] = dose if it differs, or a comment. Only some compounds are listed: those with a hit (about 11% of all), similar ones and a draw of the others. Unless noted, calls come from the whole dose curve; as a rule, active = well fitted inhibition curve with a large enough effect; inconclusive = small, poorly fitted or top-dose-only effect; inactive = no such curve, though single readings can be large or run the other way.

SMILES | JMJD2A Tudor | BAZ2B inh | L3MBTL1 inh | G9a inh | PI5P4Ka inh | HP1b chromo inh
CCOC(=O)c1sc2ncnc(N3CCN(c4ccc(OC)cc4)CC3)c2c1C | ? | ? | 0% | 13µM* | nt | ?
COCCNC(=O)COc1ccc(Br)cc1Cl | 0% | -5% | nt | -3%[12.7 µM] | 1 | 38%
Nc1nc(Cl)nc2c1ncn2[C@@H]1O[C@H](CO)[C@H](O)[C@H]1O | nt | nt | nt | 33%[12.7 µM] | nt | nt
O=C(Nc1ccc2nc(SCCOc3ccccc3)sc2c1)c1ccc2c(c1)OCO2 | -10% | -8% | nt | -3%[59 µM] | nt | 37%
CC(=O)NC(=S)NNC(=O)CCc1ccccc1 | ? | -2% | 9% | 8.9µM* | -6 | 7%
S=C(NCCCN1CCOCC1)Nc1ccc(-c2nc3ccccc3[nH]2)cc1 | -19% | nt | 0% | 32µM* | 1 | -13%
CCOC(=O)C1(C)C=C(Nc2cccc(C)c2)C(=O)N1c1ccccc1 (stereo not given) | -3% | 13% | nt | ? | nt | 26%
COc1ccccc1/C=C/C=N/n1c(-c2cc(C)[nH]n2)n[nH]c1=S | 7.9µM* | ? | -11% | 1.6µM* | -1 | -30%
CC1C=CCC2C(=O)N(c3cccc(C(=O)NCCc4ccccc4)c3)C(=O)C12 (stereo not given) | -20% | -21% | nt | ? | -19 | 26%
COc1ccc(C(=O)C(=NN)c2ccccc2)cc1 | nt | nt | nt | nt | -7 | nt
Cn1cccc1CC(=O)NNC(=S)Nc1ccc(Cl)cc1Cl | -13% | ? | -7% | 45µM* | 1 | 19%
O=C1C(Cc2ccccc2)Nc2ncnc(N3CCN(c4ccccc4)CC3)c2N1Cc1ccccc1 (stereo not given) | 63µM* | ? | -12% | ? | -9 | 6%
CCc1cccc(NC(=O)C2CCCN(c3ncnc4onc(-c5ccc(F)cc5)c34)C2)c1 (stereo not given) | -5% | 7%[57.1 µM] | nt | 1%[59 µM] | nt | 36%
C/C(=N\N=C(/N)SC1CC(=O)N(c2ccc(Cl)cc2)C1=O)c1cccs1 (stereo not given) | ? | ? | 0% | 40µM* | 7 | 14%
CCOc1cc(C(=O)Nc2ccc(-c3nc4ccccc4s3)cc2Cl)cc(OCC)c1OCC | -8% | ? | nt | 2%[59 µM] | nt | 57%
CCc1nnc(NC(=O)c2ccc(S(=O)(=O)N(CCOC)CCOC)cc2)o1 | 45µM* | 28µM* | -28% | 4µM* | -2 | 42%
CCc1ccccc1NC(=O)Cn1c(=O)n(-c2ccc(C)cc2)c(=O)c2c1c1cc(C)ccc1n2C | -6% | -1% | nt | -6%[59 µM] | nt | 15%
COC(=O)/C=C1/S/C(=N/NC(=O)c2ccccc2C)NC1=O | ? | 56µM* | nt | 2µM* | 2 | 38%
Cc1ccc(NC(=O)COC(=O)CCC(=O)c2ccc(C(C)(C)C)cc2)c([N+](=O)[O-])c1 | ? | ? | -8% | 11µM* | -4 | ?
CCCN1CCCc2cc(CN)ccc21 | 4µM* | 45µM* | ? | 8.9µM* | nt | ?
O=C(/C=C/c1cc2ccccc2o1)c1ccccc1O | 20µM* | 8.9µM* | -10% | nt | 34 | ?
Cc1n[nH]c(=S)n1/N=C/c1ccc(-c2ccccc2[N+](=O)[O-])o1 | 40µM* | -32% | nt | ? | -1 | 3%
O=C(CSc1nnc(-c2cccnc2)n1Cc1ccco1)c1ccccc1 | -19% | -29% | -8% | -16%[12.7 µM] | -10 | 24%
COc1cc(C(=O)N(CCCN(C)C)c2nc3c(OC)cccc3s2)cc(OC)c1OC | -26% | -12% | nt | -9%[59 µM] | nt | 12%
Cc1cccc(N/C(N)=N/c2nc(C(F)(F)F)cc(C(F)(F)F)n2)c1 | -5% | -11% | -3% | -29% | 1 | 38%
SMILES | JMJD2A Tudor | BAZ2B inh | L3MBTL1 inh | G9a inh | PI5P4Ka inh | HP1b chromo inh
COc1ccc(C(=O)N2CCC3(CCCN(Cc4ccccc4OC)C3)CC2)cc1 | nt | nt | nt | -4%[12.7 µM] | nt | nt
CSc1cccc(NC(=O)Cn2c(=O)n(Cc3ccccc3)c(=O)c3sc4ccccc4c32)c1 | 4% | 2% | nt | 13%[59 µM] | nt | 35%
CC(C)(C)OC(=O)NCc1nnc(C(C(=O)OCc2ccccc2)c2ccccc2)s1 (stereo not given) | -18% | nt | nt | nt | nt | nt
CN(Cc1ccccc1)C(=O)C1CCC(CNS(=O)(=O)c2ccc3c(c2)CCCC(=O)N3)CC1 (stereo not given) | -6% | -17% | nt | 6%[59 µM] | nt | 19%
CCC(=O)Nc1nnc(SCC(=O)NC2CCCC2)s1 | -5% | 7% | nt | ? | -6 | 21%
CC(=O)C1=C(O)C(=O)N(Cc2ccccc2)C1c1ccc(Br)cc1 (stereo not given) | -25% | -12% | nt | 22%[2.33 µM] | -3 | 64%
O=C(OCC#CCSc1nnc(-c2ccc(F)cc2)o1)c1ccc(F)cc1 | 57% | nt | nt | nt | nt | nt
O=C(Nc1ccccc1)C(CCCCN1C(=O)c2ccccc2C1=O)N1C(=O)c2ccccc2C1=O (stereo not given) | -23% | nt | nt | nt | -2 | 7%
COc1cc(Cl)c(C)cc1NC(=O)CSc1nc2c(c(=O)[nH]1)CCCC2 | -4% | -4% | nt | -38%[59 µM] | nt | 30%
O=S(=O)(c1ccc(N=C2NN=C(c3cc(F)ccc3F)CS2)cc1)N1CCOCC1 | -32% | 23% | nt | 11% | -51* | -18%
OCCN(CCO)c1ccc(C(c2ccc(Cl)cc2)c2ccc(N(CCO)CCO)cc2Cl)c(Cl)c1 | ? | ? | -27% | ? | -7 | -8%
CN1C(=O)Cc2cc([S+](=O)([O-])N3CCN([S+](=O)([O-])c4c(F)cccc4F)CC3)ccc21 | -27% | nt | nt | nt | nt | nt
NC(=O)c1ncn([C@@H]2O[C@H](CO)[C@@H](O)[C@H]2O)c1O | -19% | -17% | 6% | 25µM*! | 1 | 32%
O=C(NNS(=O)(=O)c1ccc([N+](=O)[O-])cc1)c1ccc([N+](=O)[O-])cc1 | 1.3µM* | -19% | nt | 17%[2.33 µM] | 13 | ?
O=C(Nc1ccc(CN2CCOCC2)cc1)c1cccc(-c2cc3ccccc3oc2=O)c1 | -25% | 79µM* | 7%[11.4 µM] | ? | -14 | 15%
O=S(=O)(c1ccc(-c2csc(=Nc3ccc(F)cc3)n2CCCCCCO)cc1)N1CCCC1 | 40µM* | ? | nt | 13µM* | nt | ?
COc1ccccc1S(=O)Cc1ccc(C(=O)NC2CCCC2)o1 (stereo not given) | -11% | 11% | nt | 28µM* | -2 | 55%
CC1(C)CCC(=NNC(N)=S)CC1 | 0.71µM* | nt | nt | nt | 4 | ?
CCC(c1nnc(SCc2nc3ccccc3s2)n1Cc1ccccc1)N(C)C (stereo not given) | -28% | -26% | -11% | 50µM* | 8 | 17%
COc1cc([N+](=O)[O-])ccc1NC(=O)CC1SC(=Nc2ccc(F)cc2)N(CCC2=CCCCC2)C1=O (stereo not given) | -35%[57.1 µM] | ? | -2% | 50µM* | 5 | ?
CC1C=CCC2C(=O)N(c3cccc(C(=O)NCc4ccccc4)c3)C(=O)C12 (stereo not given) | -28% | -24% | nt | 28µM* | -14 | 20%
Cc1ccc(C(=O)CSC2=C(C#N)C(c3ccco3)C3=C(CC(C)(C)CC3=O)N2)cc1 (stereo not given) | ? | ? | nt | 40µM* | -7 | 2%
CN(CCCCCNC(=O)/C=N/O)Cc1ccccc1 | nt | -7% | 9% | ? | nt | nt
CCc1cccc(NC(=O)Cn2c(-c3ccc(F)cc3)cc(C(C)=O)c2C)c1 | -3% | 5% | nt | 9%[59 µM] | nt | 12%
